An excerpt weighted towards active compounds, which were near 9.6% of everything screened.
PostGolgi yeast: growth inhibition of a yeast mutant, post-Golgi transport screen; inhibition, % at 10 µM; post-Golgi transport phenotypic cell assay; 98,000 compounds, 0.9% hits;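 further: yeast cells grown in 1536-well plates; yeast grown about 18 h at 30C before absorbance read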
PLAP activator: activators of human placental alkaline phosphatase. purified PLAP enzyme, luminescent substrate read-out; active compounds read high. activation fold at 20 µM. 96,000 compounds, 1.2% hits. AID 696; in the data active means activation fold above about 2
Cav32 inh: human Cav3.2 channel inhibition, primary screen; Cav3.2-expressing cells, Fluo-4 calcium fluorescence FDSS; active compounds read low; 100,000 compounds, 4% hits; B-score at 10 µM;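 active means single-dose well whose peak fluorescence ratio is a statistical outlier from its plate by either plate-standardised score or position-corrected B-score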
DAT uptake mod: modulates human dopamine transporter uptake under cocaine; 110,000 compounds, 1.3% hits; Q01959; AID 449768; LLC-PK1 hDAT cells, [14C]-dopamine uptake with cocaine IC80; actives deviate in either direction; B-score at 10 µM;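 active means Z score or B-score, a plate-position-corrected score, falls beyond the plate's 99.7% confidence bounds, in either direction; inactive means both scores lie inside the 99.7% bounds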
PostGolgi ctrl: growth of the yeast control strain, post-Golgi counter-screen. inhibition, % at 10 µM. efflux-deficient yeast background strain, growth absorbance A615, 16 h. AID 738. 98,000 compounds, 5% hits
Hits are given with their value; 0 = inactive; - = no result shown. Unless noted, no stated cut-off is given here; in the data, active means inhibition above about 30%; inactive means the rest.

SMILES | PostGolgi yeast | PLAP activator | Cav32 inh | DAT uptake mod | PostGolgi ctrl
COCCNC(=O)C1c2ccccc2C(=O)N(CCOC)C1c1ccc(F)cc1 (stereo not given) | 0 | 0 | 0 | -7.6 | 0
Cc1c(C)n(CC(O)CN2C(=O)c3ccccc3S2(=O)=O)c2ccccc12 (stereo not given) | 0 | 0 | -6.83 | 0 | 33.2
COc1ccc(N(C)S(=O)(=O)c2cccc(C(=O)Nc3ccc(-n4cnnn4)cc3)c2)cc1 | 0 | 0 | 0 | 0 | 0
O=C(NCCc1ccc(Cl)cc1)C1CCC(=O)N1Cc1ccc(F)cc1 (stereo not given) | 0 | 0 | 0 | 0 | 0
Cc1ccc(S(=O)(=O)N(CC(=O)Nc2cccc([N+](=O)[O-])c2)C2CCCCC2)cc1 | 0 | 0 | 0 | 0 | 35
CN(Cc1ccccc1)C(=O)CCS(=O)(=O)c1ccc2c(c1)n(C)c(=O)c(=O)n2C | 0 | 0 | -4.92 | 0 | 0
C/C=C(\C)CN1CCN(c2ccc(C)cc2)CC1 | 0 | 0 | 0 | 0 | 0
O=C1COc2ccc(C(=O)CSc3nnc(Cc4cccs4)n3-c3ccccc3)cc2N1 | 0 | 0 | -5.4 | 0 | 0
COCC(C)n1c(C)cc(C(=O)COC(=O)c2nc3nc(C)cc(C)n3n2)c1C (stereo not given) | 0 | 0 | 0 | 0 | 33
Cc1c(Br)c([N+](=O)[O-])nn1CC(=O)NCc1cccs1 | 0 | 0 | - | 0 | 0
C=CCn1c(SCC(=O)N2CCOCC2)nc2scc(-c3ccco3)c2c1=O | 0 | 0 | 3.5 | 0 | 0
CC1CCCC(NC(=O)COC(=O)CCC2CCCC2)C1C (stereo not given) | 0 | 0 | 0 | 0 | 0
Cc1ccc(N2C(=O)N(CC(=O)N(C)Cc3ccccc3)C(=O)C2C)cc1 (stereo not given) | 0 | 0 | 0 | 0 | 0
Cc1c(NC(=O)CSc2nc3ccccc3s2)c(=O)n(-c2ccccc2)n1C | 0 | 0 | 0 | 0 | 0
Cc1cc(C)n2[nH]c(=O)c(N=Nc3ccccc3)c2n1 | 0 | 0 | 0 | 0 | 0
c1coc(-c2nnc3sc(-c4cccs4)nn23)c1 | 0 | 0 | 0 | 0 | 0
CCOc1ccc(C(=O)Nc2ccccc2N2CCOCC2)cc1 | 0 | 0 | 0 | 0 | 33
NCCCCCc1nnc(SCC(=O)c2ccc(Cl)cc2)o1 | 0 | 0 | 0 | 0 | 0
COCCN1C(=O)c2ccccc2C(C(=O)NCCN(C)C)C1c1ccc(F)cc1 (stereo not given) | 0 | 0 | 0 | 0 | 0
CCOC(=O)c1cnn(CCOC(=O)C2CC2)c1NC(=O)C1CC1 | 0 | 0 | -3.6 | 0 | 0
CC1(C)N=C(SCC(=O)Nc2ccc(Cl)cc2)C(c2ccccc2)=N1 | 0 | 0 | -5.2 | 0 | 0
COC(=O)CSc1nc(N)c(C#N)c(C(C)C)c1C#N | 0 | 0 | 0 | 0 | 0
CCN(CC)C(=O)CSc1nc2ccccc2c(=O)n1-c1ccccc1OC | 0 | 0 | 0 | 1.9 | 0
COc1ccc[nH]c1=O | 0 | 0 | 0 | 0 | 0
COc1cccc(CNC(=O)C2=C(C)C(=O)OC23CCC(C)CC3)c1 (stereo not given) | 0 | 0 | 0 | 0 | 0
SMILES | PostGolgi yeast | PLAP activator | Cav32 inh | DAT uptake mod | PostGolgi ctrl
CC(C)C(=O)N(c1cc2sc(=O)oc2c2ccccc12)S(=O)(=O)c1cccs1 | 0 | 0 | 0 | 0 | 67
Cc1c(Br)c([N+](=O)[O-])nn1C(C)C(=O)N1CCCc2ccccc21 (stereo not given) | 0 | 0 | 0 | -8.2 | 0
Cc1ccc(C(=O)NC(=S)Nc2ccc(Oc3ccc(Cl)cc3)cc2)cc1 | 0 | 0 | 0 | 0 | 0
COc1ccc(N2CCN(Cc3oc(CO)cc(=O)c3O)CC2)cc1 | 0 | 0 | 0 | 0 | 0
COc1ccc(OCc2nc(N)nc(Nc3ccc(C)cc3)n2)cc1 | 0 | 0 | 0 | 0 | 52.8
CCCN(CCC)C(=O)CSc1nc2ccccc2c(=O)n1C1CCCC1 | 0 | 0 | -5.6 | 0 | 0
CCC(C)NS(=O)(=O)c1ccc(NS(C)(=O)=O)cc1 (stereo not given) | 48 | 0 | 0 | 0 | 0
CC(C)CNC(=S)NNC(=O)c1ccco1 | - | - | 0 | 0 | -
CCOC(=O)C1=C(CC)Nc2ccccc2N=C1NC(=O)Nc1ccc(Cl)c(Cl)c1 | 73 | 0 | 0 | 0 | 66
O=C(CCc1ccccc1)NC(NC(=S)Nc1ccc(Br)cc1)C(Cl)(Cl)Cl (stereo not given) | 0 | 0 | 0 | 0 | 0
COC(=O)c1ccc(NC(=O)CN2C(=O)CNC2=O)cc1 | 0 | 0 | 0 | 0 | 0
COCCNC(=O)Cn1c(=O)n(C)c2ccccc21 | 0 | 0 | 0 | 0 | 0
C#CCOCCOCCOCCNc1nc(N2CCN(C(=O)C([C@@H](C)CC)n3cc(C(N)COC(=O)C(F)(F)F)nn3)CC2)nc(N2CCN(C(=O)C([C@@H](C)CC)n3cc(C(N)CC(C)C)nn3)CC2)n1 (stereo not given in full) | - | - | 0 | 0 | -
O=C1C(Cl)=C(NCC2CCCO2)C(=O)N1c1ccccc1 (stereo not given) | 0 | 0 | 0 | 0 | 0
COc1ccc(OC)c2c(C)cc(NCCN3CCOCC3)nc12 | 0 | 0 | 0 | 0 | 0
COc1ccc(CCNc2ncnc3[nH]ncc23)cc1OC | 0 | 2 | 0 | 0 | 0
CC1Cc2ccccc2N1C(=O)Cn1c(=O)oc2cc(S(=O)(=O)NC3CCCC3)ccc21 (stereo not given) | 0 | 0 | -8.9 | 0 | 0
CCOc1cc(C)nc(NCCc2ccc(OC)c(OC)c2)n1 | 0 | 0 | 0 | 0 | 0
COc1ccccc1CC(=O)Nc1ccc(O)cc1C(=O)O | 0 | 0 | 0 | 0 | 0
CCn1c(SCC(=O)Nc2cc(C)on2)nnc1-c1ccc(S(=O)(=O)N2CCN(C)CC2)cc1 | 0 | 2 | 0 | 0 | 0
Cc1cc(NC(=O)CSc2nnnn2C)n(-c2ccccc2)n1 | 0 | 0 | 0 | 0 | 0
COc1cccc(-c2nc(CS(=O)(=O)CC(=O)NC3CCCc4ccccc43)c(C)o2)c1 (stereo not given) | 0 | 0 | -6.8 | 0 | 0
CCOC(=O)c1c(C)sc2c1N(C(=O)CN1CCOCC1)c1cc(Cl)ccc1S2 | 0 | 0 | - | 0 | 53.5
CC1CCC(NC(=O)Cn2c3c(c(-c4ccccc4Cl)cc2=O)CCC3)CC1 (stereo not given) | 0 | 0 | -5.1 | 0 | 0
O=C(c1ccc2c(c1)N(Cc1ccccc1)C(=O)c1ccccc1S2)N1CCCC1 | 0 | 0 | 0 | 3.3 | 45
SMILES | PostGolgi yeast | PLAP activator | Cav32 inh | DAT uptake mod | PostGolgi ctrl
C=CCNC(=O)c1cc(=O)c2ccccc2o1 | 0 | 0 | 0 | 0 | 0
Cc1ccccc1N(C(=O)Cn1nnc(-c2cccs2)n1)C(C(=O)NCCC(C)C)c1ccco1 (stereo not given) | 0 | 0 | -3.5 | 0 | 0
CCOc1ccccc1C(=O)N1CCCCC1C (stereo not given) | 0 | 0 | - | 0 | 0
CCCCN(CC)Cc1ccc(CNC(=O)Nc2ccccc2)o1 | 0 | 0 | 0 | -2.5 | 0
CCn1cnc2sc(C)c(C)c2c1=O | 0 | 0 | 0 | 0 | 32
O=C(OCc1cc(Cl)ccc1OC(F)F)c1cc(S(=O)(=O)O)ccc1O | 0 | 0 | 0 | 0 | 0
CC(=O)N(CCC(Cc1ccccc1)c1ccc2c(c1)OCO2)Cc1ccc(Cl)cc1 (stereo not given) | 0 | 0 | -3.1 | 0 | 36
CCOC(=O)/C(C#N)=C/c1ccc(-c2ccsc2C(=O)OC)o1 | 0 | 0 | -7 | 0 | 0
CCOc1ccc(-c2nc(N)ncc2Oc2cccc(OC)c2)c(O)c1 | 0 | 0 | 0 | 0 | 0
CC(C)(C)OC(=O)N1CCC(C(=O)N[C@@H](Cc2ccccc2)C(=O)O)CC1 | 0 | 0 | 0 | 0 | 0
CCN(CC)CCCN(Cc1cc2cc(OC)ccc2[nH]c1=O)C(=O)Nc1ccc(F)cc1 | 0 | 0 | - | - | 0

Source: PubChem
